# According to PubChem BioAssay AID488890 (Southern Research Specialized Biocontainment Screening …, 2010):
# About 1,300 (0.41%) of roughly 320,000 compounds were called active. Another 3% or so got no clear call; they are omitted. The rule behind the calls is not given here. These entries were drawn from the full list. Results with a measured potency or affinity are listed apart.
# Assay: growth inhibition of non-replicating M. tuberculosis (AID 488890);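 note: plate controls were DMSO cells for no effect and high antibiotic wells for full effect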
# Conditions: Mycobacterium tuberculosis non-replicating, at 25 µM, stronger effect = higher value
row,SMILES,inhibition
1,COc1ccc(/C=N/NC(=O)NC23CC4CC(CC(C4)C2)C3)c(OC)c1,27.6%
2,Cc1ccc(-c2noc(=O)n2CC(=O)Nc2ccc(S(=O)(=O)NC3CC3)cc2)cc1,11.5%
3,O=C(NCCN1CCN(c2ccccc2)CC1)C1CCN(S(=O)(=O)c2cccc3nonc23)CC1,18.8%
4,O=C(NC1CCCCCC1)c1ccc(CS(=O)(=O)Cc2ccc(F)cc2)o1,1.29%
5,Nc1nc(NCc2c(F)cccc2Cl)nn1-c1ccccc1,2.25%
6,CCCSc1nnc(Cn2c(=O)sc3ccccc32)n1-c1ccccc1,7.2%
7,CN(CC(=O)Nc1cccc(F)c1)C(=O)c1ccc(OCC2CCCO2)cc1 (centres undefined),-4.27%
8,Cc1ccc(S(=O)(=O)N2CCC(C(=O)OCC(=O)NCCc3ccccc3)CC2)cc1C,27.8%
9,CCOC(=O)C1CCN(S(=O)(=O)c2ccc(C)c(C)c2)CC1,-7.38%
10,O=C(NCCC(=O)N(CCc1ccccc1)Cc1ccccc1)c1ccc(Br)cc1,22.1%
11,Fc1ccc2nc(C(F)(F)F)cc(N3CCOCC3)c2c1,-5.99%
12,COc1cccc2sc(NN)nc12,-6.89%
13,COc1ccc(-c2nnc(Nc3nc4c(OC)cccc4s3)o2)c(OC)c1,60.8%
14,COc1ccccc1-c1nnc(Nc2nc3c(OC)cccc3s2)o1,19%
15,COc1cccc2sc(Nc3nc(-c4ccncc4)cs3)nc12,31.8%
16,O=C1Cc2ccccc2C(=O)N1Cc1ccccc1,-3.14%
17,Cc1cc(C)nc(NC(=O)c2ccc(Br)s2)n1,55.2%
18,COc1ccc(Cl)cc1NC(=O)CN(C)C(=O)c1ccc(-n2cncn2)cc1,0.55%
19,Nc1c(-c2ccccc2)cnn1-c1ccccc1,-6.23%
20,CC(=O)NC(=O)c1ccc(-c2ccc(Cl)cc2)o1,57.6%
21,CCOC(=O)c1cccc(NC(=O)c2cccnc2)c1,-4.27%
22,O=C(Nc1cccnc1)c1cc(-c2ccc(Cl)cc2)on1,71%
23,O=C(Nc1cccnc1)c1ccc(-c2cc(Cl)ccc2Cl)o1,-8.82%
24,COC(=O)c1sccc1-c1ccc(C(=O)Nc2cccnc2)o1,-4.8%
25,O=C(NNC(=O)c1ccccc1O)c1ccc(-c2ccc([N+](=O)[O-])cc2)o1,-16.6%
26,CCN(CC(=O)Nc1c(F)cccc1F)C(=O)CNC(=O)c1ccc2ccccc2c1,18.6%
27,CN(C)S(=O)(=O)c1cccc(C(=O)NC(=S)N(CCC#N)Cc2cccnc2)c1,42.5%

row,SMILES,inhibition
1,COCC(=O)N1CCC(Oc2ccc(C(=O)N3CCCCCC3)cc2)CC1,-1.31%
2,COc1ccc(-c2sc3ccccc3c2-c2ccc(O)cc2)cc1,17.4%
3,COc1ccc(NC(=O)CN(C)S(=O)(=O)c2ccc3c(c2)CCCN3C(C)=O)cc1,-3.38%
4,Cc1onc(C(=O)N2CCC(Cc3ccccc3)CC2)c1[N+](=O)[O-],-6.71%
5,CCOC(=O)CSc1nc2c(sc(=S)n2-c2ccc(CC)cc2)c(=O)[nH]1,48.4%
6,COc1ccc(NC(=O)CNc2ccccc2N2CCCC2=O)cc1S(=O)(=O)N1CCOCC1,13.9%
7,Cn1cccc1CC(=O)N/N=C/c1cc([N+](=O)[O-])ccc1Cl,14.2%
8,Cc1[nH][nH]c(=O)c1C(c1ccc(-c2cccc(C(=O)O)c2)o1)c1c(C)[nH][nH]c1=O,-6.98%
9,COC(=O)c1ccc(-c2ccc(C(c3c(C)[nH][nH]c3=O)c3c(C)[nH][nH]c3=O)o2)cc1,36.5%
10,Cc1c(NC(=S)NC(NC(=O)C(C)(C)C)C(Cl)(Cl)Cl)c(=O)n(-c2ccccc2)n1C (centres undefined),1.72%
11,O=C1OCC(CO)(CO)N=C1NNc1ccccc1[N+](=O)[O-],4.31%
12,CCC(=O)N/N=C/c1ccc(-c2ccc([N+](=O)[O-])cc2)o1,74.5%
13,O=C(CN1CCOCC1)N/N=C/c1ccc(-c2ccc(C(=O)O)cc2)o1,2.35%
14,O=C(CN1CCOCC1)N/N=C/c1ccc(-c2cccc(Cl)c2Cl)o1,20.1%
15,Cc1ccc(C(=O)N/N=C\c2ccc(-c3ccc(Cl)c(Cl)c3)o2)cn1,16.6%
16,Cc1ccc(C(=O)N/N=C/c2ccc(-c3cccc(Cl)c3)o2)cn1,-3.58%
17,CC1(CC(=O)N/N=C/c2ccc(-c3ccc(Cl)cc3)o2)OCCO1,69.5%
18,CN(C)c1ccc(C(=O)N/N=C/C23CC[C@@H](O)CC2(O)CC[C@@H]2[C@@H]3CCC3(C)C(C4=CC(=O)OC4)CCC23O)cc1 (some centres undefined),-3.55%
19,CCOC(=O)c1cc(C)n(-n2cnnc2)c1C,-3.13%
20,COc1ccc2c(c1)nc(SCC(=O)C(C)(C)C)n2C,7.17%
21,N#CC(=NCc1cccnc1)C1=C(O)c2ccccc2C1=O,16.1%
22,COc1ccc(N=C(C)C2=C(O)c3ccccc3C2=O)cc1,21%
23,COC(=O)C1=C(C)N(CCCC(=O)O)C(=O)NC1c1ccc(OC)cc1 (centres undefined),-3.65%
24,CCOc1ccc(N2C(=O)CNC2=S)cc1,27.5%
25,CCOc1ccc(N2CC(=O)N(c3ccc(OCC)cc3)CC2=O)cc1,2.08%
26,CN(C(=O)c1ccccc1C(=O)OCC(=O)NCc1cccs1)C1CCCCC1,-0.2%
27,O=C(c1ccc(Br)o1)N1CCN(c2ccc(F)cc2)CC1,66.9%
